FBW7 activator = FBW7 E3 ligase activators, primary screen, biochemical, AlphaScreen, human. F-box/WD repeat-containing protein 7 (Homo sapiens), Q969H0. AlphaScreen FBW7–phospho-cyclin E peptide binding, activator screen. normalized activity (activation), % at 26.1 µM. 650,000 compounds, 0.13% hits. AID 1259310, 2017; in the data active = normalized activity above about 1.9%;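 note: purified mutant Fbw7 with reduced substrate affinity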
Target sequence (Q969H0 whole entry, looked up): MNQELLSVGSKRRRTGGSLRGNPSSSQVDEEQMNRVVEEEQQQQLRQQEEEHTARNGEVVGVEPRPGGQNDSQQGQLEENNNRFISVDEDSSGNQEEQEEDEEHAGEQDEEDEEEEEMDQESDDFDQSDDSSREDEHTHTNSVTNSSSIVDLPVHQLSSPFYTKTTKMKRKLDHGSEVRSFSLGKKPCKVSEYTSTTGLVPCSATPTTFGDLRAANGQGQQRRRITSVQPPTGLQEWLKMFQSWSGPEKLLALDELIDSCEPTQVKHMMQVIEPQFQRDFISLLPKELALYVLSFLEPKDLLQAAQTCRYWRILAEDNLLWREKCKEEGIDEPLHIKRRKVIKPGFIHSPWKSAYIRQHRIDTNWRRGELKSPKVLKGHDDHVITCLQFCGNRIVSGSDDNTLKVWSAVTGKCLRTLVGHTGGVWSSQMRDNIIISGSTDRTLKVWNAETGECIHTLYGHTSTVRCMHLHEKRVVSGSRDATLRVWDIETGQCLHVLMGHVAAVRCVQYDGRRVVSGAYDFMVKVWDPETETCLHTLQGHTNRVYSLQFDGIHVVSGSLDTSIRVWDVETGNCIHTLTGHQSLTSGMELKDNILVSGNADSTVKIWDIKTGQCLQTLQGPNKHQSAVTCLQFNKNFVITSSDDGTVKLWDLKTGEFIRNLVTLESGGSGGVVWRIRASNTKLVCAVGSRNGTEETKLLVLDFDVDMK
GPR151 ag = activators of human GPR151, primary screen, cell-based, PathHunter beta-arrestin, luminescence. activation, % at 11.2 µM. 650,000 compounds, 1% hits. G-protein coupled receptor 151 (Homo sapiens), Q8TDV0. PathHunter beta-arrestin GPR151 cells. AID 1508602, 2020; in the data active = activation above about 4.9%;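 note: 0% = median of compound wells and 100% = cells with positive control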
TEAD-YAP inh = TEAD-YAP interaction inhibition, primary screen, TEAD-YAP interaction inhibitor project, luminescence, HEK-TIYL cells; AID 1259422, 2018; inhibition, % at 9.12 µM; TEAD-Gal4/YAP UAS-luciferase luminescence; 640,000 compounds, 1.4% hits; in the data active = inhibition above about 32%;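 note: 0% = median of test compound wells and 100% = reference inhibitor wells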
MITF primary = MITF inhibitors, primary screen, biochemical, AlphaScreen, human. Microphthalmia-associated transcription factor (Homo sapiens), O75030. 650,000 compounds, 0.91% hits. inhibition, % at 2.6 µM. AlphaScreen MITF homodimerization, bead proximity signal; in the data active = inhibition above about 50%;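 note: 0% = vehicle wells with protein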
MITF confirm = MITF inhibitors, retest of hits, confirmation, biochemical, AlphaScreen, triplicate; 4,700 compounds, 16% hits; inhibition, % at 2.6 µM; shares compounds with MITF primary; AID 1259372, 2018; AlphaScreen MITF homodimerization, biotin/His-MITF beads;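 active = inhibition above a cutoff derived from the DMSO control wells, cut at about 28% in these data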;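 note: 0% = MITF dimer wells with DMSO only; inhibitors lower the bead chemiluminescence by keeping MITF from dimerizing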
AlphaScreen intf2 = AlphaScreen optical interference compounds, counter-screen for MITF inhibitor project, biochemical, triplicate; shares compounds with MITF primary; LysRS AlphaScreen counterscreen, signal interference; inhibition, % at 2.6 µM; 4,700 compounds, 7.6% hits;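 active = inhibition above a cutoff derived from the DMSO control wells, cut at about 30% in these data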
* = called active by the depositor; nt = not tested or not shown. Rows were chosen to be rich in hits. Some 3.5% of all compounds tested hit in one or more screens of this group.

SMILES	FBW7 activator	GPR151 ag	TEAD-YAP inh	MITF primary	MITF confirm	AlphaScreen intf2
CCN1CCN(CCCOc2ccc(C#N)cc2)CC1	0	-1	18	72*	12	18
CC1CCCC(N2CCN(Cc3cccc(F)c3)CC2)C1 (centres undefined)	0	-1	-1	69*	-3	-7
CCN1CCN(CCOc2ccc(C#N)cc2)CC1	0	0	9	54*	6	8
COc1ccc(OC)c(C2C(C(=O)c3ccco3)=C(O)C(=O)N2c2cc(C)on2)c1 (centres undefined)	0	4	10	-12	nt	nt
O=C(/C=C/c1ccc(Br)cc1)Nc1nc2ccccc2s1	0	-1	-9	-5	nt	nt
Nc1ncc(-c2ccncc2)nc1NCc1ccccc1	0	2	7	-2	nt	nt
CN(CCc1ccccn1)Cc1cccc(F)c1	0	0	-6	73*	7	19
CCN(Cc1ccccc1)S(=O)(=O)c1cc(Br)cnc1N	0	1	5	0	nt	nt
N#Cc1ccc(OCC(O)CN2CCN(CCOc3ccccc3)CC2)cc1 (centres undefined)	0	-1	-3	81*	2	9
Cc1ccc(CN2CCN(CCCc3ccccc3)CC2)cc1	0	2	6	66*	-13	-2
CCOC(=O)C(=CNc1ccccc1C(C)C)C(=O)OCC	0	-1	1	-10	nt	nt
COc1ccc2c(c1)OC(C)CN(CCC(=O)NCc1nonc1C)C2 (centres undefined)	1	-1	-5	20	nt	nt
OC(COc1ccc(Br)cc1Br)CN1CCc2ccccc2C1 (centres undefined)	0	1	0	0	nt	nt
Cc1ccc2c(CSc3n[nH]c(N)n3)cc(=O)oc2c1	0	-1	5	-2	nt	nt
CCOC(=O)CN(C(=O)COc1ccc2c(C)cc(=O)oc2c1)c1ccc(F)cc1	0	0	2	-5	nt	nt
CCOC(=O)C1CCCN(Cc2ccccc2)C1 (centres undefined)	0	-1	-8	6	nt	nt
O=C(c1ccccn1)N1CCN(c2ccc(-c3ccccn3)nn2)CC1	-1	-1	-10	123*	112*	101*
Cc1n[nH]c(C)c1CCC(=O)N/N=C/c1ccccc1	0	0	-27	9	nt	nt
CC(C)[C@H](NC(=O)c1ccccc1F)C(=O)Nc1ccc2c(c1)OCO2	0	0	-6	-6	nt	nt
CC(=O)c1ccc(N2CCN(Cc3ccccc3[N+](=O)[O-])CC2)cc1	0	0	-12	51*	1	2
CCOC(=O)c1c(NC(=O)CN2CCN(CC)CC2)sc(C)c1C	0	-1	5	86*	6	2
CC(C)Oc1ccc(/C=N/NC(=O)C(=O)N2CCCC2)cc1	0	1	-4	0	nt	nt
O=C(C1CCN(Cc2ccccc2)CC1)N1CCN(Cc2ccccc2)CC1	0	-1	19	55*	6	13
COc1cccc(C(=O)N2CCN(Cc3c[nH]c4ccccc34)CC2)c1	0	-1	9	73*	-14	-2
O=[N+]([O-])c1ccccc1CN1CCN(Cc2ccncc2)CC1	0	0	-3	65*	3	1
SMILES	FBW7 activator	GPR151 ag	TEAD-YAP inh	MITF primary	MITF confirm	AlphaScreen intf2
Cc1nc(C)n(-c2ccc(Nc3cc(-c4nn(-c5ccc(N(C)C)cc5)cc4-c4ccccc4)ccn3)cc2)n1	0	1	-13	2	nt	nt
CCCn1cc(NC(=O)c2ccc(Br)o2)cn1	0	-3	-51	-1	nt	nt
COc1ccccc1CN1CCN(C(=O)c2cccs2)CC1	0	-1	-3	36	nt	nt
COc1ccccc1CNC(=O)c1cc2c(=O)n3cccc(C)c3nc2s1	0	-1	-6	-2	nt	nt
CCOC(=O)C1CCCN(Cc2ccc(O)c3ncccc23)C1 (centres undefined)	-2	1	8	78*	82*	100*
O=C(C1CCCN(Cc2ccncc2)C1)N1CCCCC1 (centres undefined)	0	-1	-6	103*	-17	-3
CC(=O)c1cccc(-c2cnn3c(NCc4ccco4)ccnc23)c1	0	1	-44	20	nt	nt
Cc1cc(OCCOCCNC(C)(C)C)cc(C)c1Cl	0	1	0	31	nt	nt
CC(=O)c1ccc2c(c1)CC(c1nc3ncc(-c4ccnc(N)n4)cc3[nH]1)CO2 (centres undefined)	1	2	11	51*	23	-12
CC1(C)c2ssc(=S)c2-c2ccccc2N1C(=O)C1CC1	0	0	-5	6	nt	nt
O=C(c1ccc(-c2ccccc2)cc1)N1CCN2C(=O)[C@H]3CCCN3C(=O)[C@H]2C1	0	0	-5	5	nt	nt
Cc1cccc(NC(=O)Cn2c(=O)n(C3CCCCC3)c(=O)c3cccnc32)c1	0	0	9	-3	nt	nt
NC(=O)COc1ccc2c(C(F)(F)F)cc(=O)oc2c1	0	-1	12	54*	-23	15
O=C(COc1ccc(Cl)cc1)Nc1cccc(O)c1	0	-2	-18	24	nt	nt
CCc1nc2sc(C(c3ccc(C(C)C)cc3)N3CCCC3)c(O)n2n1 (centres undefined)	0	1	1	57*	0	-3
CN(CC(=O)Nc1c2c(nc3c1CCC3)CCCC2)Cc1ccccc1	0	-1	0	68*	2	1
Cc1cc(Br)ccc1OCCOCCNC(C)(C)C	0	-2	6	63*	4	-1
CCN(CCN(C)C)Cc1ccc(Cl)cc1Cl	0	0	-6	56*	-5	-5
CCN(CCN(C)C)Cc1cccc(OCc2ccccc2)c1	0	0	6	61*	-10	-4
C=CCc1cc(C)ccc1OCCCN1CC(C)OC(C)C1 (centres undefined)	0	-1	-15	53*	2	-1
CCCCOC(=O)c1cccc(NC(=O)COc2ccc(C)cc2C)c1	0	1	23	-7	nt	nt
Cc1cccc(NC(=O)CCS(=O)(=O)c2cccc3cccnc23)c1	0	0	6	5	nt	nt

Bioassay records as filed in PubChem BioAssay.
